Source: PubChem BioAssay
Only a selection was taken, and hits are over-represented in it overall.
VDR inh: blocks the human vitamin D receptor. P11473. VDR-SRC2-3 peptide fluorescence polarization, 2 h. Potency, µM, inactives show max response, negative = inhibition, hits mostly inhibitors. 0.93% of 400,000 active; also: % is scaled to controls: 0 for no effect and ±100 for the full control effect
Target sequence (P11473 whole entry, looked up): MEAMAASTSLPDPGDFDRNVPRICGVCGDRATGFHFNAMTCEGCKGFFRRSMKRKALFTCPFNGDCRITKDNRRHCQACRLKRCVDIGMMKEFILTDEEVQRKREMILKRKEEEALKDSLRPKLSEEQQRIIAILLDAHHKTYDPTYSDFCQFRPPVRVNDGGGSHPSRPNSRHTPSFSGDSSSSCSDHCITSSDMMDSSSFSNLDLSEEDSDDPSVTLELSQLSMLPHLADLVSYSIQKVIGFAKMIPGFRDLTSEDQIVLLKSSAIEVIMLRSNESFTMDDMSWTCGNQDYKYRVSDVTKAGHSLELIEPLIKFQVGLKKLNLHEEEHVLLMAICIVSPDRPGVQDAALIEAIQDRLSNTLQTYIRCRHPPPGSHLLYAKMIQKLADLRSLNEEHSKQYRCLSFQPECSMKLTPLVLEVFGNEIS
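Compounds are added to VDR with labelled SRC2-3 coactivator peptide and held 2 h at room temperature. Inhibition of the VDR–peptide interaction is then read as a change in fluorescence polarization.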
G9a inh: inhibitors of human histone lysine methyltransferase G9a | G9a H3K9 monomethylation, AlphaScreen, 2 h | Potency, µM (top dose mostly 102 µM), for inactives: at the top dose activity, negative = inhibition, actives largely listed as inhibitors | 8.8% of 350,000 active; also: % is scaled to controls: 0 for no effect and ±100 for the full control effect; nearly all actives have a fitted effect of over 75% in size
Target sequence (Q96KQ7 913-1193 limits assumed): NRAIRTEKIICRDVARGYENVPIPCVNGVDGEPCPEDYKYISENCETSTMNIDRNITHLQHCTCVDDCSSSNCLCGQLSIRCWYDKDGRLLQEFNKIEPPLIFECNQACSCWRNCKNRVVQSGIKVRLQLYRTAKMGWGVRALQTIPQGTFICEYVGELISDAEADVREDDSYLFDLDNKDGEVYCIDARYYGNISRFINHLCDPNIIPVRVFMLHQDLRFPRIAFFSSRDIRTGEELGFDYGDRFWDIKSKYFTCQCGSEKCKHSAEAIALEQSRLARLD
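Quantitative HTS format: methyltransferase activity on a biotin-tagged H3K9 peptide is measured by AlphaScreen, using a rabbit anti-monomethyl-H3K9 antibody with streptavidin donor and anti-IgG acceptor beads. Final levels are 20 nM enzyme, 500 nM peptide, 20 uM SAM; 2 h RT.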
Sfp inh: inhibitors of Bacillus subtilis Sfp phosphopantetheinyl transferase; Biochemical Sfp PPTase activity, qHTS; Potency, µM, without a hit: largest response in the series, negative = inhibition, usual class: inhibitors; 3.5% of 310,000 active;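 also: the enzyme is Sfp with the accession as filed and its product quenches rhodamine fluorescence; 0% = enzyme reaction without inhibitor and -100% = no enzyme wells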
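After 15 min at room temperature with compound, 15 nM Sfp received 5 uM rhodamine-CoA plus 12.5 uM BHQ-2-ybbR (50 mM Hepes pH 7.6, 10 mM MgCl2). Rate came from the fluorescence difference over 30 min, ex 525/em 598 nm.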
Glioma ERSR ind: induces the endoplasmic reticulum stress response in human glioma cells; U87-MG GRP78 promoter luciferase reporter, 16 h; Potency, µM, for inactives: at the highest dose activation, usual class: activators; 0.02% of 420,000 active; also: series mostly up to about 76 µM; % of control where 0% means no effect; nearly all actives have a fitted effect of over 35% in size
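ERSR induction read as luciferase luminescence (Bright-Glo, 10 min at room temperature) in stably transfected human U87-MG glioma cells exposed to compounds for 16 h, using GRP78 as sensor.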
12-LOX inh: ALOX12 (human) lipoxygenase inhibition. purified 12hLO, xylenol orange hydroperoxide absorbance. Potency, µM (doses to about 108 µM), inactives show top-dose activity change, negative = inhibition, hits mostly inhibitors. P18054. 1.1% of 580,000 active; also: % is scaled to controls: 0 for no effect and ±100 for the full control effect
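Purified human 12hLO at 150 nM in 25 mM Hepes, 0.01% Triton X-100, pH 7.0, preincubated 15 min at room temperature with compound. Reaction started with 40 uM arachidonic acid, 30 min at room temperature. Hydroperoxide measured by Fe-xylenol orange, 573/405 nm absorbance ratio.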
* = called active by the depositor; ? = inconclusive; . = no result shown; ! = not confirmed by another sample; [ ] = another dose, or the depositor's remark. Calls follow the shape of the dose curve; as a rule, active = well fitted curve in the direction sought with a large enough effect; inconclusive = small, poorly fitted or top-dose-only effect, or another doubt; inactive = no such curve, though single readings can be large; an effect the other way counts as inactive or inconclusive. Potency is read from the fitted curve at half-maximal effect.

SMILES	VDR inh	G9a inh	Sfp inh	Glioma ERSR ind	12-LOX inh
CN(CC(=O)OC(C)(C)C)C(=O)/C=C/c1cccc(C#N)c1	.	.	.	.	-12%
NS(=O)(=O)c1ccc(NC(=S)NCc2ccc(Cl)cc2)cc1	?	8.9µM*	22µM*	3%	?
COc1ccccc1CCC(=O)Nc1ccc(S(=O)(=O)Nc2cc(C)nc(C)n2)cc1	-15%	50µM*	.	-2%	?
Fc1cccc(NC(=S)NNc2ccccc2)c1	40µM*	50µM*	2%	11%	?
COc1ccccc1CNc1ccnc(-c2ccoc2)n1	?	.	?	-2%	?
COc1cc2ncnc(Nc3ccc(Cl)cc3F)c2cc1OC	-7%	.	0%	-3%	20µM*
COCCn1nnnc1C(c1ccc(OC)cc1OC)N1CCN(c2ccccc2F)CC1 (centres undefined)	1%	56µM*	10%	1%	40µM*
CC(=O)N1CCN([C@H]2[C@@H]3OC[C@@H](O3)[C@@H](NC(=O)Nc3ccccc3)[C@@H]2O)CC1	.	.	.	.	7%[176 µM]
Cc1cc(C)n(-c2nnc(SCC(=O)Nc3ccccc3C)n2N)n1	.	.	.	.	41%
O=C(O)c1ccc(C#Cc2ccccc2)cc1	.	.	.	.	-10%
Cn1c(=O)n(C)c2cc(N3CCOCC3)c(NS(=O)(=O)c3ccc(F)cc3)cc21	2%	8%[59 µM]	.	-3%	-11%
Cc1cc2oc(=O)cc(CN3CCN(CCO)CC3)c2cc1Cl	.	.	.	.	0%
Cc1cccc(-n2c(C)c(-c3ccccc3)[nH]c2=S)c1	?	.	3.5µM*	-4%	?
CCn1c(-c2cc(-c3ccccc3)sc2N)n[nH]c1=S	?	1.1µM*	-26%	-2%	0%
COc1ccc(C(=O)N2CCC(Oc3nccnc3N(C)C)C2)c(OC)c1 (centres undefined)	.	.	.	.	46%
CC(=O)c1ccc(OCCCCN2CCCC2)cc1	.	.	.	.	-62%
CCOC(=O)c1sc(NC(=O)CSc2nc(C)cc(C)c2C#N)c(C#N)c1C	-4%	?	0%	1%	-1%
COCCNc1nnc(SCC(=O)Nc2nnc(-c3ccccc3)o2)s1	-2%	-9%[59 µM]	.	-2%	-3%
COc1ccc(C2C3=C(CC(C)(C)CC3=O)OC(N)=C2[N+](=O)[O-])cc1 (centres undefined)	-19%	?	-1%	-3%	-10%
Cc1ccc(NC(=S)NCc2ccccn2)cc1	?	11%[0.501 µM]	-29%	4%	?
Cc1cccc(OCC(=O)NC(=S)NNC(=O)c2ccncc2)c1	71µM*	2.2µM*	18µM*	0%	5µM*
Cc1ccc(S(=O)(=O)N/N=C/c2cccc3c2OCCO3)cc1	5%	10µM*	-5%	-4%	?
Oc1ccc(Br)cc1-c1n[nH]c(=S)n1Cc1ccccc1	22%	6.3µM*	-15%	-3%	-27%
COc1ccc(NC(=O)COC(=O)c2cc(=O)c3ccccc3o2)cc1OC	14%	?	.	-3%	-15%
CCOC(=O)C1(Cc2ccccc2C(F)(F)F)CCN(Cc2ccccn2)CC1	.	.	.	.	16µM*
SMILES	VDR inh	G9a inh	Sfp inh	Glioma ERSR ind	12-LOX inh
Cc1ccc(C2C3=C(CCCC3=O)N=C3c4ccccc4C(=O)C32)cc1 (centres undefined)	-7%	45µM*	-16%	-4%	-32%
CCc1nnc(NC(=O)c2csc3c2CCC(C)C3)s1 (centres undefined)	.	11%	24%	.	.
Cc1cc(N2CCN(C)CC2)ccc1NC(=O)c1c2c(nc3ccccc13)CCN(Cc1ccccc1)C2	14%	35µM*	5%	-14%	.
Cc1ccc(NC(=O)CSc2ccc(-c3ccco3)nn2)c(C)c1	0%	-3%	56µM*	-2%	-12%
COc1ccc2c(c1)C1=C(CC2)C(c2ccc(C)cc2)NC(=S)N1 (centres undefined)	1%	-2%[59 µM]	4%	-1%	40µM*
COC(=O)c1ccc(OC(=O)CS(=O)c2ccccc2[N+](=O)[O-])cc1 (centres undefined)	-4%	.	-11%	-3%	?
COc1ccc(C(C)O)cc1CSc1nc2ccccc2s1 (centres undefined)	.	.	.	.	2%
CN(Cc1nccn1C)Cc1cnc(S(=O)(=O)CC2CC2)n1CC1CCCCC1	.	.	.	.	-2%
Cc1cccc(N/N=C/c2ccc(F)c(F)c2)c1	.	.	.	.	5.6µM*
Cc1c(C)c2ccc(OCC(=O)Nc3nc4ccccc4[nH]3)cc2oc1=O	.	.	.	.	6%
CCOc1cc(N2CCOCC2)c(OCC)cc1NC(=O)CN1CCc2ccccc2C1	6%	15%[2.33 µM]	45µM*	-7%	?
COc1ccc(NC(=O)Nc2ccccc2SC)cc1	-8%	50µM*	-10%	2%	-8%
COc1ccc(C2C(C#N)=C(N)N(N(C)C)C3=C2C(=O)CC(C)(C)C3)cc1OC (centres undefined)	-10%	-26%	1%	0%	20%
C=CCNC1=C(Cl)C(=O)N(c2ccccc2Cl)C1=O	14%	23%	10%	-3%	-28%
CCCN(CCC)C(=O)Cn1nnc2sc(-c3ccccc3)cc2c1=O	-1%	13µM*	.	.	?
O=C1c2ccccc2C(Nc2cccnc2)N1Cc1ccccc1 (centres undefined)	-23%	25µM*	10%	4%	-3%
CCN=C1SC(CC(=O)Nc2ccc3c(c2)OCO3)C(=O)N1CC (centres undefined)	-2%	.	-10%	-3%	9%
COCc1ccccc1CNC(=O)c1nccnc1N	.	.	.	.	-5%
Nc1nc(=S)c2ncn(C3CCCCC3)c2[nH]1	8%	.	.	-1%	50µM*
O=C(Cc1ccc(S(=O)(=O)N2CCOCC2)s1)Nc1ccccc1N1CCOCC1	-26%	45µM*	2%	-4%	6%
Cn1cccc1Cc1nnc(SCC(=O)Nc2ccccc2)n1-c1ccc(F)cc1	6%	45µM*	-17%	-3%	451%
O=C1/C(=C/c2ccc(O)c(O)c2)Oc2cc(O)ccc21	-11%	?	?	13%	11µM*
O=C(c1ccccc1)N1CCN(C2CCCCC2)CC1	-2%	7.9µM*	?	-5%	?
COC(=O)C1=C(C)N(Cc2ccc(Br)cc2)C(=S)NC1c1ccccc1 (centres undefined)	.	.	.	.	40µM*
COc1ccc(NC(=O)c2ccc(CN3CCc4ccccc4C3)cc2)cc1OC	5%	71µM*	-3%	4%	302%
COc1cc(CN2CCCC23Cc2ccccc2CNC3=O)ccc1F (centres undefined)	.	.	.	.	6%[6.33 µM]
COc1cc(C(=O)Nc2cccc3cccnc23)cc(OC)c1C	.	.	.	.	-18%
COc1ccc(CC(=O)NC(C)c2ccco2)cc1 (centres undefined)	.	.	.	.	-32%
CC(C)(C)c1ccc2c(c1)Oc1cc(C(C)(C)C)ccc1OCCOCCOCCO2	.	.	.	.	-10%
